Source: PubChem BioAssay
An excerpt weighted towards active compounds, which were near 4.9% of everything screened.
NALP1 inh: NALP1 inflammasome inhibitors in reconstituted yeast, colorimetric, S. cerevisiae, triplicate retest; S. cerevisiae NALP1/ASC/caspase-1 growth, X-gal OD620, 72 h; inhibition, % at 10 µM; hit rate 0.61% among 280,000; AID 2071, 2009; in the data active means inhibition mostly above about 24%, no sharp cut-off; inactive means mostly below about 32%
NLRP3 yeast inh: NALP3 inflammasome inhibitors in reconstituted yeast, primary screen, luminescence, uHTS; Yeast reconstituted NLRP3/ASC/caspase-1, beta-gal luminescence, 24 h; inhibition, % at 10 µM; hit rate 0.39% among 330,000; AID 2825, 2010;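 active means inhibition of 50% or more; inactive means inhibition below 50%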
tim10-1 inh: growth inhibitors of tim10-1 mutant yeast, primary screen, luminescence, uHTS | inhibition, % at 20 µM | hit rate 2.2% among 330,000 | S. cerevisiae tim10-1 ts strain growth, BacTiter-Glo, 24 h;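 active means inhibition of at least 40%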;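 further: mutant grown at 25 °C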
tim23-1 inh: growth inhibitors of tim23-1 mutant yeast, primary screen, luminescence, uHTS. S. cerevisiae tim23-1 growth, BacTiter-Glo luminescence, 24 h. inhibition, % at 20 µM. hit rate 1.3% among 330,000. AID 463212, 2010;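 active means growth inhibition of the mutant yeast at or above 50%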;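 further: temperature-sensitive mutant grown at 25 °C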
TIM10 inh: growth inhibitors of isogenic TIM10 control yeast, primary screen, counter-screen for tim10-1 yeast inhibitor project, luminescence, uHTS. hit rate 1.4% among 330,000. inhibition, % at 10 µM. S. cerevisiae TIM10 strain growth, BacTiter-Glo luminescence, 24 h;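 active means inhibition of 40% or more at the single tested concentration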;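 further: wild-type TIM10 isogenic control strain grown at permissive 25 °C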
SKKanGAS inh: S. pyogenes SKKanGAS growth inhibitors in kanamycin, primary screen, streptokinase expression inhibitor project, SKKanGAS strain, BacTiter-Glo luminescence | 6 h | inhibition, % at 7.5 µM | hit rate 1.3% among 300,000 | AID 1662, 2009;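 active means mean replicate score, as percent of positive control median, at least 50; inconclusive means mean below 50 but one replicate at or above 50; inactive means mean and every replicate below 50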;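 further: strain carries kanamycin resistance gene driven by streptokinase promoter and grows in 40 µg/ml kanamycin; loss of luminescence reflects streptokinase promoter inhibition or plain growth inhibition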
tim23-1 confirm: tim23-1 mutant yeast growth inhibitors, confirmation, luminescence, single concentration; shares compounds with tim23-1 inh; S. cerevisiae tim23-1 growth, BacTiter-Glo luminescence, 24 h; inhibition, % at 20 µM; hit rate 83% among 4,400; AID 463218, 2010;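 active means inhibition above about 39% in either of two replicate wells at 20 µM, limit read from the data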;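 further: temperature-sensitive tim23-1 mutant grown at 25 °C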
Hits are given with their value; n = inactive; u = inconclusive; x = no result given.

SMILES	NALP1 inh	NLRP3 yeast inh	tim10-1 inh	tim23-1 inh	TIM10 inh	SKKanGAS inh	tim23-1 confirm
Fc1ccc(-c2cc3nc(-c4ccccc4)cc(N4CCOCC4)n3n2)cc1	n	n	n	n	n	n	x
COc1ccc(C(=O)NNC2=C(C(=O)C(F)(F)F)CCC2)cc1	n	n	n	n	n	n	x
CCC(=O)OCC(=O)[C@@]1(OC(=O)CC)[C@@H](C)C[C@H]2[C@@H]3CCC4=CC(=O)C=C[C@]4(C)[C@@]3(Cl)[C@@H](O)C[C@@]21C	x	n	n	54.9	n	x	40.0
O=C(CCCN1C(=O)/C(=C/c2ccccc2Cl)SC1=S)N1CCCC1	n	n	n	50.9	n	n	55.8
O=C(CNC(=O)C12CC3CC(CC(C3)C1)C2)OCc1ccc(F)cc1Cl	x	n	n	52	n	x	60
COc1cc(/C=C/c2cc(OC(C)=O)c3ccccc3n2)c(OC(C)=O)c([N+](=O)[O-])c1	n	n	n	n	n	n	x
Cc1cc(NC(=O)CCC(=O)N(c2ccccc2)C(C)C(=O)NC2CCCC2)no1 (configuration not stated)	n	n	n	n	n	n	x
Cn1c(SC/C=C/c2ccccc2)nnc1-c1cccs1	n	n	n	57	n	n	45
CCCCN(CC)c1nc(N)c2c(N)nc(OCC)cc2c1C#N	n	n	n	56	n	n	44
O=C(CSc1ccccc1)N/N=C/c1ccccc1O	n	n	n	52	n	n	55
NC(=S)NNc1cc(Cl)cc(Cl)c1	n	n	n	58	n	n	70
O=C(N/N=C/c1ccc(O)c([N+](=O)[O-])c1)c1ccncc1	x	n	n	n	n	n	x
O=C(NNC(=S)NCc1ccccc1)c1ccccc1OC(F)F	n	n	n	n	n	n	x
O=C(NC1CCCC1)c1c(O)nc2sccn2c1=O	x	n	n	56	n	n	n
S=c1[nH]nc(CCc2ccccc2)n1Cc1ccccc1	n	n	n	n	n	n	x
O=C(c1ccco1)N1CCN(C(=O)N2c3ccccc3Sc3ccccc32)CC1	n	n	n	56	n	n	n
CCOCCn1ccc2c(OCC(=O)Nc3ccc(OC)c(OC)c3)cccc2c1=O	x	n	n	54.3	n	n	n
CCCCN(C(=O)c1ccc2c(c1)OCCO2)c1c(N)n(CC(C)C)c(=O)[nH]c1=O	x	n	n	58	n	n	58
CCCC(=O)n1nc(-c2ccco2)nc1SCc1ccccc1	n	n	n	54	n	n	52
O=S(=O)(NC1C2CC3CC(C2)CC1C3)c1ccc(F)cc1 (configuration not stated)	x	n	n	n	n	x	x
CCn1ncc(Br)c1C(=O)Nc1cc(C)on1	n	n	n	n	n	n	x
Clc1cccc(Cl)c1C1Nc2cccc3cccc(c23)N1	n	n	n	53	n	59	75
CCOc1ccc(N(C(C)C(=O)NC2CCCCCC2)S(C)(=O)=O)cc1 (configuration not stated)	n	n	n	n	n	n	x
C[C@H](CO)N1C[C@H](C)[C@@H](CN(C)CC2CCCCC2)Oc2ccc(NC(=O)Cn3cnnn3)cc2C1=O	x	n	n	n	n	x	x
O=C(c1cccs1)N1CCc2ccccc21	n	n	n	n	n	n	x
SMILES	NALP1 inh	NLRP3 yeast inh	tim10-1 inh	tim23-1 inh	TIM10 inh	SKKanGAS inh	tim23-1 confirm
CCC(C(=O)NC(C)(C)C)N(C(=O)Cn1nnc(-c2cccs2)n1)c1cnc2ccccc2c1 (configuration not stated)	n	n	n	n	n	n	x
Cc1noc(C)c1NC(=O)N(C)C[C@H]1Oc2ccc(NS(=O)(=O)c3c(C)noc3C)cc2C(=O)N([C@H](C)CO)C[C@@H]1C	x	n	n	n	n	x	x
Cc1ccc(C(=O)NCCC2=CCCCC2)cc1S(=O)(=O)N1CCOCC1	x	n	n	n	n	n	x
CCn1c(N2CCN(S(=O)(=O)c3ccc(Cl)cc3)CC2)nc2ccccc21	n	n	n	63	n	n	43
O=C(NCCCc1ccccc1)c1ccc(-n2cncn2)c([N+](=O)[O-])c1	x	n	n	n	n	n	x
COc1ccc(NC(=S)NCCSc2ccc(Cl)cc2)c(OC)c1	n	n	n	50	n	n	42
CC(NC(=O)c1cc(S(=O)(=O)N2CCCC2)ccc1Cl)c1ccccn1 (configuration not stated)	x	n	n	n	n	x	x
O=C(N/N=C/c1ccc2cccnc2c1)c1ccco1	n	n	n	59	n	n	64
CC1(C)CC2CC(C)(CN2S(=O)(=O)c2ccc(F)cc2F)C1 (configuration not stated)	x	n	n	52	n	x	49
CCOc1ccc(Nc2ccc([N+](=O)[O-])c3nonc23)cc1	n	n	n	66.7	n	n	61.2
O=C(NC(=S)NC1CCCCC1)c1ccccc1	n	n	n	62.4	n	n	55.5
NCCCn1c(C(=O)c2ccc(Cl)cc2)c2ccc([N+](=O)[O-])cc2[n+]1[O-]	x	n	n	n	n	n	x
COc1ccc(C(C[N+](=O)[O-])c2c(-c3ccccc3)cc3ccccn23)cc1 (configuration not stated)	x	n	n	63	n	n	78
COc1ccc(/C=C(\C#N)C(=O)NCc2ccccc2)cc1O	n	n	n	n	n	n	x
COC(=O)C1=C(C)N(Cc2ccccc2)C(=S)N[C@H]1c1cccc(F)c1	n	n	n	51.8	n	n	n
Cc1nn(Cc2ccccc2)c(C)c1NC(=O)CCCn1nc([N+](=O)[O-])cc1C	n	n	n	n	n	n	x
O=C(CSc1n[nH]c(=O)[nH]c1=O)N/N=C/c1ccccc1O	n	n	n	n	n	n	x
Cc1nc(N)sc1-c1csc(Nc2ccccn2)n1	n	x	x	x	x	n	x
O=C(c1ccc(F)cc1)N(C(=O)c1ccc(F)cc1)c1ncccn1	n	n	n	55.4	n	n	47.1
COc1ccc(C(=O)CSc2nc3ccccc3n2CC(=O)c2ccccc2)cc1	n	n	n	n	n	n	x
CN(c1ccc(C(=O)Nc2ccc(CC#N)cc2)cc1)S(C)(=O)=O	n	n	n	94	n	n	n
CCn1c(=O)c2c(nc(SCC(=O)N3CCCC(C)C3)n2C)n(C)c1=O (configuration not stated)	n	n	n	n	n	n	x
Cc1ccoc1C(=O)Nc1cccc2ccccc12	n	n	n	n	n	n	x
CCC(C)[C@H](NC(=O)[C@@H]1CSC2c3ccccc3C(=O)N21)C(=O)NCc1ccco1 (some centres not stated)	n	n	n	n	n	n	x
CCCCn1c(N)c(N(CCC(C)C)C(=O)c2ccc3c(c2)OCCO3)c(=O)[nH]c1=O	x	n	n	59	n	n	56
CCn1ccc(C(=O)Nc2cccc(Cl)c2)n1	n	n	n	n	n	n	x
